# Bioassay records: PubChem, Johns Hopkins Ion Channel Center
# An excerpt weighted towards active compounds, which were near 2.4% of everything screened.
# CHT allo act: allosterically activates the human high affinity choline transporter; Q9GZV3; CHT-expressing cells, membrane potential dye, choline EC20; hits give high values; LV-AA mutant CHT in HEK293 cells; B-score at 10 µM; 310,000 compounds, 0.49% hits;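 active = initial fluorescence not abnormally high and integrated response B-score, plate-corrected, over 3 SD above library mean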
# ANO1 activ: mouse TMEM16A channel activation, primary screen; HEK293 TMEM16A/YFP-H148Q/I152L, iodide quench fluorescence; hits give low values; B-score at 10 µM; 340,000 compounds, 0.3% hits;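 active = fluorescence-ratio B-score plate-corrected deviation score at least 3 library SD below zero, with starting fluorescence score within 5 deviations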;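 note: channel opened by trigger with iodide after compound preincubation; score built on the fluorescence ratio of max minus min over baseline; more negative score means more quench and so TMEM16A activation or potentiation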
# Target sequence (Q8BHY3 whole entry, looked up): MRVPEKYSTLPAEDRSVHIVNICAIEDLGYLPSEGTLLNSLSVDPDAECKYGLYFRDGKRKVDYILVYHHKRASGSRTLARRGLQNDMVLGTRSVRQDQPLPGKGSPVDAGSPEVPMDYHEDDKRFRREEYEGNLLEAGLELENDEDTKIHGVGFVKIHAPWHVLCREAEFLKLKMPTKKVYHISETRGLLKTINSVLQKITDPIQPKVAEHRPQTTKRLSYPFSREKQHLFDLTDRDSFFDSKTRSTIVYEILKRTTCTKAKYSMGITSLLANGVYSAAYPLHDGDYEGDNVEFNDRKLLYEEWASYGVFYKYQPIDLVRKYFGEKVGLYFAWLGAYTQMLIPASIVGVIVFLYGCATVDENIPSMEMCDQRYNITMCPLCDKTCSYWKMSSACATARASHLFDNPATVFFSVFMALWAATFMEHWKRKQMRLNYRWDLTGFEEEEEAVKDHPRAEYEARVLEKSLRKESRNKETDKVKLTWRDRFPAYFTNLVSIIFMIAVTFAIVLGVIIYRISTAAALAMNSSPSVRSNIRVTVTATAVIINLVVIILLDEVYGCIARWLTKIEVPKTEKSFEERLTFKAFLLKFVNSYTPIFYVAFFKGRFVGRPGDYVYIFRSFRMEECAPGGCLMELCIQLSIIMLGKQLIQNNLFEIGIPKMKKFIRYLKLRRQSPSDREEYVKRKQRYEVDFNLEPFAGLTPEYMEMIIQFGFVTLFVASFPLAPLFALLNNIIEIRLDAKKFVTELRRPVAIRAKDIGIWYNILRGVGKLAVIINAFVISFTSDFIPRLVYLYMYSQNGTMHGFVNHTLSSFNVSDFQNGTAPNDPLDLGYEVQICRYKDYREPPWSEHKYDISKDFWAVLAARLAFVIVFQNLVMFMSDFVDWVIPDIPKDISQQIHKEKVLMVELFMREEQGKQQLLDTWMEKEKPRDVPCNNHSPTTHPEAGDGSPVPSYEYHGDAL
# TMEM16A inh: inhibitors of mouse TMEM16A calcium-activated chloride channel. Q8BHY3. HEK293 TMEM16A/YFP iodide influx fluorescence, ionomycin. normalized B-score (activity score, 25-100; higher = stronger inhibition) at 10 µM. 310,000 compounds, 1.2% hits;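 active = ratio plate-corrected score three or more library SD toward inhibition, starting fluorescence score within five deviations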;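 note: score derived from kinetic fluorescence span divided by baseline fluorescence per well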
# CHT block: inhibits the human high affinity choline transporter; Q9GZV3; CHT-expressing cells, membrane potential dye, choline response; hits give low values; B-score at 10 µM; 310,000 compounds, 0.86% hits; AID 488975;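 active = B-score over 3 SD under the library average, and starting fluorescence ratio not unusually high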;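 note: choline stimulus applied at its EC90 after an EC20 pre-addition; B-score computed on integrated fluorescence ratio after choline addition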
# TMEM16A reconf: re-confirmation of mouse TMEM16A chloride channel inhibitors; shares compounds with TMEM16A inh; HEK293 TMEM16A/YFP-H148Q, iodide quench fluorescence; ionomycin added to raise cell calcium; inhibition, % at 10 µM; 2,300 compounds, 39% hits; AID 652189;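 active = mean duplicate percent inhibition, scaled so buffer wells are 0 and the reference blocker 100, over three buffer SD above buffer mean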
# HEK293 Ca mobil: calcium mobilization counter-screen hit for TMEM16A inhibitor series; shares compounds with TMEM16A inh; TMEM16A/YFP HEK293, Fluo4 calcium mobilization; 2,300 compounds, 2% hits; AID 652231; calcium response (% of ionomycin), % at 10 µM;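 active = duplicate-averaged calcium signal over 20% of the ionomycin maximum, relative to buffer baseline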;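 note: each well's signal is peak minus trough fluorescence divided by its pre-addition baseline; 0% = buffer wells and 100% = ionomycin wells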
# YFP-HEK293 quench: counter-screen for TMEM16A inhibitors: effect in parental YFP-HEK293 cells. 2,300 tested, under 10 active. AID 652233. shares compounds with TMEM16A inh. iodide YFP quench, ionomycin. YFP ratio F(max-min)/F0 at 10 µM;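 active = yellow fluorescent protein signal ratio exceeding the buffer control mean by over 5 SD of those controls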;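 note: ratio is mean of duplicate wells from kinetic YFP trace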
# ClC-1 rat inh: blocks the rat ClC-1 voltage-dependent chloride channel; ratio percent, % at 10 µM; 2,300 tested, under 10 active; AID 652236; CHO ClC-1-YFP, iodide influx fluorescence quench; iodide control reads 0, buffer control 100; shares compounds with TMEM16A inh;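 active = duplicate-mean ratio percent above the mean of iodide-only control wells, which defines zero, plus 5 of their SD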;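 note: higher percent means stronger block of ClC-1 iodide influx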
# An asterisk follows results filed as active; i = inactive; . = no result given.
SMILES,CHT allo act,ANO1 activ,TMEM16A inh,CHT block,TMEM16A reconf,HEK293 Ca mobil,YFP-HEK293 quench,ClC-1 rat inh
Cc1ccc(-c2nc3ncccn3c2Nc2ccc3c(c2)OCCO3)o1,i,i,i,i,.,.,.,.
Nn1c(SCC(=O)NCC2CCCO2)nnc1-c1cc(Cl)ccc1Cl (configuration not stated),.,i,.,.,.,.,.,.
Cc1cc(C(=O)CSc2n[nH]c(-c3ccccc3F)n2)c(C)n1Cc1cccs1,i,i,100*,i,i,i,-1.1,-4
CCN(CC(=O)N1CCCCC1)S(=O)(=O)c1ccccc1,i,i,i,i,.,.,.,.
Cc1cccc(NC(=S)NCCSc2ccc(Cl)cc2)c1,i,i,100*,i,72%*,i,-1,-32
COc1ccc(OC)c(/C=C/C(=O)OCC(=O)N2C(C)CCCC2C)c1 (configuration not stated),.,i,.,.,.,.,.,.
CSc1nc(NCc2ccccc2)c2c3c(sc2n1)CN(C)CC3,i,i,i,i,.,.,.,.
O=C(Nc1ccc(N2CCN(c3ncccc3C(F)(F)F)CC2)nc1)c1cccs1,i,i,25*,i,31%*,i,-1.2,-4
CCn1c(SCC(=O)c2ccc3c(c2)OCCO3)nnc1C(C)C,i,i,i,i,i,i,-1,-8
Cc1oc(-c2ccc(Cl)cc2)nc1CN1CCCC(C(=O)N2CCN(C(=O)c3ccco3)CC2)C1 (configuration not stated),i,i,25*,i,18%*,i,-0.98,-8
Nc1c(C(=O)NCCc2ccccc2)nnn1Cc1ccccc1,i,i,i,i,i,i,-0.8,-4
COc1ccc(CN2CC(C(=O)NCc3ccccn3)CC2=O)cc1 (configuration not stated),i,i,100*,i,i,i,-1.1,-20
Oc1ccc(-c2[nH]ncc2-c2ccc(Br)cc2)c(O)c1,i,i,i,i,.,.,.,.
C=C(C)COc1ccc2c3c(c(=O)oc2c1OCC(=C)C)CCC3,i,i,100*,i,17%*,i,-1,-2
CCSc1nc2sc3c(c2c(=O)n1C1CCCCC1)CCN(C)C3,.,i,.,.,.,.,.,.
Cc1c(/C(O)=C2/C(=O)C(=O)N(CCN3CCOCC3)C2c2cccnc2)cnn1-c1ccccc1 (configuration not stated),i,i,i,i,.,.,.,.
Cc1cc(-c2nnc(SCC(=O)NC3CC3)n2C(C)C)cs1,i,i,i,i,.,.,.,.
CCOC(=O)N1CCN(C(=O)c2ccc3c(=O)n(Cc4ccc(Cl)cc4)c(=S)[nH]c3c2)CC1,i,i,i,i,.,.,.,.
O=C(c1cccc(F)c1)N1CCC(c2nc3ccccc3s2)CC1,i,i,i,i,.,.,.,.
COc1ccccc1N1CCN(CCCCCCOc2ccc(F)cc2)CC1,i,i,i,i,.,.,.,.
COc1cc(C2NC(=O)NC(c3ccccc3)=C2C(C)=O)c(Br)c(Br)c1O (configuration not stated),i,i,i,i,.,.,.,.
CC1=C(C(=O)Nc2ccccc2F)C(c2ccsc2)C2=C(CC(c3ccccc3)CC2=O)N1 (configuration not stated),i,i,i,i,.,.,.,.
Cc1csc2c(N3CCN(C(=O)Nc4ccc(Cl)c(Cl)c4)CC3)ncnc12,i,i,25*,i,29%*,i,-0.8,-20
CSc1nc2nc3c(cc2c(=O)n1-c1ccccc1)COC(C)(C)C3,i,i,i,i,.,.,.,.
COc1ccc(NS(=O)(=O)c2ccc(-c3cnc(C4CC4)o3)cc2)cc1OC,i,i,25*,i,34%*,i,-1,-24
SMILES,CHT allo act,ANO1 activ,TMEM16A inh,CHT block,TMEM16A reconf,HEK293 Ca mobil,YFP-HEK293 quench,ClC-1 rat inh
Cc1cc(C(=O)COc2ccccc2C(N)=O)c(C)n1CC1CCCO1 (configuration not stated),i,i,100*,i,20%*,i,-0.81,-33
CCCN(CCC)S(=O)(=O)c1ccc(C(=O)N2CCCc3ccccc32)cc1,i,i,100*,i,i,i,-1,-12
Cc1ccccc1OCC(=O)N/N=C/c1cc2ccccc2nc1Cl,i,i,25*,i,20%*,i,-1.1,-16
CCOC(=O)c1ccc(NS(=O)(=O)c2ccc(Cl)nc2)cc1,i,.,i,i,.,.,.,.
COc1ccc(S(=O)(=O)/N=C2/C=CC(=O)C(C)=C2C)cc1,i,i,i,i,.,.,.,.
CCc1nnc(NC(=O)C2Cc3ccccc3CN2S(=O)(=O)c2c(C)c(C)cc(C)c2C)s1 (configuration not stated),i,i,25*,i,i,i,-1,6
Cc1ccc(NC(=O)CNc2cccc(C)c2C)c(C)c1,i,i,100*,i,i,i,-0.82,-10
CCCCN(CCCC)CCNC(=O)CNC(=O)c1cccs1,i,i,100*,i,i,i,-0.96,-8
N#CC1(Nc2cccc(Br)c2)C(=O)Nc2ccccc21 (configuration not stated),i,i,100*,i,64%*,i,-0.9,-13
CCC(=O)N(CCC(c1ccco1)C(C)C)Cc1ccccc1 (configuration not stated),i,i,i,i,.,.,.,.
Cc1ccc(NCC(=O)N/N=C/c2cccn2C)cc1,i,i,i,i,.,.,.,.
CCCCCOC(=O)CSc1nnc(-c2cc(OC)c(OC)c(OC)c2)o1,i,i,25*,i,i,i,-1.1,-9
CCOC(=O)c1csc(Nc2nc3ccc(F)cc3s2)n1,i,i,100*,i,i,i,-1,-15
COc1cc(OC)c(C(=O)NCc2cccnc2)cc1OC,i,i,i,i,.,.,.,.
COCCNC(=S)N/N=C/c1c2ccccc2cc2ccccc12,i,i,i,i,30%*,i,-0.6,5
Cc1cc(=O)cc(C)n1-c1ccc(F)cc1F,i,i,i,i,.,.,.,.
Cc1ccc(Sc2ncccc2COC(=O)Nc2c(C)cccc2C)cc1,i,i,100*,i,i,i,-0.96,-14
Cc1nn(C(C)(C)C)c(OC(=O)C2CCCC2)c1S(=O)(=O)c1ccccc1,.,i,.,.,.,.,.,.
COc1ccccc1N1C(=O)c2cccc3c(C(=O)O)ccc(c23)C1=O,i,i,i,i,.,.,.,.
Cc1cc(NC(C)c2ccccc2)n2ncc(-c3ccccc3)c2n1 (configuration not stated),i,i,100*,i,i,i,-0.93,-6
